Measured values: PubChem BioAssay (NCI)
The panel holds about 83,000 compounds, 20% with a hit somewhere; the sample as a whole holds those more often.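 Plates (96-well) were seeded with cells, treated with compound at one concentration, and incubated for 48 hours before percent growth was determined.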 Activity calls are given as the source filed them. Rule for the calls: active = growth percent below 10; inactive = the rest.

Columns and labels:
Experiment in all cases: NCI-60 one-dose screen, 48 h (100 = growth as untreated, 0 = no growth, -100 = all killed)
Conditions in all cases: 10 µM unless noted
SR leukemia = test system: SR leukemia
RPMI-8226 leukemia = test system: RPMI-8226 leukemia
OVCAR-8 ovarian = test system: OVCAR-8 ovarian
OVCAR-5 ovarian = test system: OVCAR-5 ovarian
OVCAR-4 ovarian = test system: OVCAR-4 ovarian
SK-OV-3 ovarian = test system: SK-OV-3 ovarian
HS 578T breast = test system: HS 578T breast
NCI/ADR-RES ovarian = test system: NCI/ADR-RES ovarian
T-47D breast = test system: T-47D breast
BT-549 breast = test system: BT-549 breast
MDA-MB-435 melanoma = test system: MDA-MB-435 melanoma
SW-620 colon = test system: SW-620 colon
MCF7 breast = test system: MCF7 breast
HCC-2998 colon = test system: HCC-2998 colon
KM12 colon = test system: KM12 colon
OVCAR-3 ovarian = test system: OVCAR-3 ovarian
HCT-116 colon = test system: HCT-116 colon
IGROV1 ovarian = test system: IGROV1 ovarian

| Structure (SMILES) | growth (SR leukemia) | growth (RPMI-8226 leukemia) | growth (OVCAR-8 ovarian) | growth (OVCAR-5 ovarian) | growth (OVCAR-4 ovarian) | growth (SK-OV-3 ovarian) | growth (HS 578T breast) | growth (NCI/ADR-RES ovarian) | growth (T-47D breast) | growth (BT-549 breast) | growth (MDA-MB-435 melanoma) | growth (SW-620 colon) | growth (MCF7 breast) | growth (HCC-2998 colon) | growth (KM12 colon) | growth (OVCAR-3 ovarian) | growth (HCT-116 colon) | growth (IGROV1 ovarian) |
| --- | --- | --- | --- | --- | --- | --- | --- | --- | --- | --- | --- | --- | --- | --- | --- | --- | --- | --- |
| COc1ccccc1-n1c(-c2ccc(O)cc2C)cn2c3c(=O)[nH]c(=O)n(C)c3nc12 | 90.8% (inactive) | 93% (inactive) | 86.3% (inactive) | 86.9% (inactive) | 84.4% (inactive) | 65.8% (inactive) | 50.2% (inactive) | 108% (inactive) | 77.3% (inactive) | 135% (inactive) | 101% (inactive) | 94.7% (inactive) | 91.7% (inactive) | 104% (inactive) | 103% (inactive) |  |  |  |
| Cc1ccc(-c2cc(-c3ccccc3)n(-c3ccccc3)n2)cc1 | 72.3% (inactive) | 83.8% (inactive) | 105% (inactive) | 95.8% (inactive) | 85.3% (inactive) | 105% (inactive) |  | 101% (inactive) | 74.6% (inactive) |  | 89% (inactive) | 99.9% (inactive) | 97.5% (inactive) | 99.1% (inactive) | 106% (inactive) | 103% (inactive) | 29.9% (inactive) |  |
| c1ccc(-c2n(Cc3ccc4ccccc4c3)cc[n+]2Cc2ccc3ccccc3c2)cc1 | -42.2% (active) | -37% (active) | -72.4% (active) | -35.9% (active) | -28.1% (active) | -6.1% (active) |  | 82.2% (inactive) | -0.722% (active) | -77.5% (active) | -73.2% (active) | -50.7% (active) | -65.8% (active) | -59.9% (active) | -81.5% (active) | -89.8% (active) | -91.6% (active) |  |
| c1cc[n+](Cc2ccnc3ccccc23)cc1 | 24.1% (inactive) | 97.1% (inactive) | 99.6% (inactive) | 103% (inactive) |  | 103% (inactive) | 109% (inactive) | 109% (inactive) | 106% (inactive) | 112% (inactive) | 100% (inactive) | 50.2% (inactive) | 41.1% (inactive) | 105% (inactive) | 103% (inactive) | 118% (inactive) | 21.1% (inactive) | 117% (inactive) |
| Cc1sc2nc(NCCc3cccs3)[nH]c(=O)c2c1C | 72.1% (inactive) | 86.7% (inactive) | 87.4% (inactive) | 97.8% (inactive) | 95.6% (inactive) | 79% (inactive) |  | 85.2% (inactive) | 74.6% (inactive) | 74.7% (inactive) | 84.2% (inactive) | 96.4% (inactive) | 87.3% (inactive) | 101% (inactive) | 92.6% (inactive) | 106% (inactive) | 71% (inactive) |  |
| Cc1ccc(-c2c3c(N)nc(-c4ccncc4)nc3nc3c2c(C)nn3-c2ccccc2)cc1 | 3.61% (active) | 62.5% (inactive) | 21.9% (inactive) | 65% (inactive) |  | -22.1% (active) | 32.7% (inactive) | 46.6% (inactive) | 35.6% (inactive) | 59.4% (inactive) | 31.4% (inactive) | 39.5% (inactive) | 1.86% (active) | 99.8% (inactive) | 74.7% (inactive) | 73.6% (inactive) | 12.7% (inactive) | 71.7% (inactive) |
| Cc1n(Cc2ccc3ccccc3c2)cc[n+]1Cc1ccc2ccccc2c1 | -3.72% (active) | 2.6% (active) | 3.06% (active) | 20.6% (inactive) | 9.29% (active) | 21% (inactive) |  | 92.7% (inactive) | 0.847% (active) | -13.6% (active) | -14.6% (active) | 18.7% (inactive) | 7.52% (active) | 7.45% (active) | -9.94% (active) | -1.02% (active) | 6.14% (active) |  |
| CCCCCCCCCCCCCCCCCC1=NC(C)(CO)CO1 (configuration not stated) | 118% (inactive) | 86.7% (inactive) | 97.6% (inactive) | 90.5% (inactive) |  | 97.8% (inactive) | 92.5% (inactive) | 85.8% (inactive) | 87.7% (inactive) | 92.9% (inactive) | 103% (inactive) | 108% (inactive) | 121% (inactive) | 98.3% (inactive) | 102% (inactive) | 95.3% (inactive) | 105% (inactive) | 101% (inactive) |
| Cn1c(N2N=C(c3ccc(Cl)cc3)CC2c2ccccc2)nc(-c2ccccc2)c(C#N)c1=O (configuration not stated) | 58.8% (inactive) | 54.9% (inactive) | 73.8% (inactive) | 99.6% (inactive) | 89.4% (inactive) |  | 86.5% (inactive) | 82.9% (inactive) | 64.4% (inactive) | 88.1% (inactive) | 83.6% (inactive) | 77.1% (inactive) | 62.1% (inactive) | 82.3% (inactive) | 78.3% (inactive) | 71.7% (inactive) |  | 79% (inactive) |
| O=C(Nc1nc(-c2ccc(Cl)cc2)cs1)c1cc(-c2ccc(Br)cc2)nc2ccc(Cl)cc12 | 15.4% (inactive) | 16.1% (inactive) |  | 106% (inactive) | 47.3% (inactive) | 86.6% (inactive) | 49.4% (inactive) | 8.07% (active) | 53% (inactive) | -15.9% (active) | -21.6% (active) | 34.9% (inactive) | 16.4% (inactive) | 109% (inactive) | 24.8% (inactive) | 10% (inactive) | 5.84% (active) | 30.8% (inactive) |
| CCOC(=O)Nc1cc(-c2ccc(C)c(NS(C)(=O)=O)c2)nn2c(C)nnc12 | 24.9% (inactive) | -20.4% (active) |  | 32.2% (inactive) | 22.8% (inactive) | 4.31% (active) | 9.38% (active) | 53.3% (inactive) | 23.3% (inactive) | 49.5% (inactive) | 9.2% (active) | 30.2% (inactive) | 13% (inactive) | -58% (active) | 12.2% (inactive) | -10.4% (active) | 15.6% (inactive) | -45.6% (active) |
| O=C(Nc1ccccc1S)c1ccccc1 | 82.6% (inactive) |  | 105% (inactive) | 123% (inactive) | 98.4% (inactive) | 115% (inactive) | 103% (inactive) | 98.1% (inactive) | 105% (inactive) | 99.9% (inactive) | 101% (inactive) | 98.5% (inactive) | 91.1% (inactive) | 109% (inactive) | 104% (inactive) | 112% (inactive) | 96.2% (inactive) | 107% (inactive) |
| CCOC(=O)c1sc(NC(=O)COc2cccc(/C=C3\Cc4ccc(Cl)cc4C3=O)c2)nc1C | 114% (inactive) | 57.5% (inactive) |  | 101% (inactive) | 118% (inactive) | 114% (inactive) | 110% (inactive) | 97% (inactive) | 98.8% (inactive) | 115% (inactive) | 103% (inactive) | 94.6% (inactive) | 54.3% (inactive) | -19.5% (active) | 103% (inactive) | 120% (inactive) | 12.3% (inactive) |  |
| Nc1ccc2c(c1)Cc1cc(Cl)c(Cl)cc1-2 | 70.4% (inactive) |  | 86.4% (inactive) | 82.6% (inactive) | 78.6% (inactive) | 69.1% (inactive) | 67.9% (inactive) | 62.9% (inactive) | 85.3% (inactive) | 60.4% (inactive) | 28.1% (inactive) | 38.1% (inactive) | 30% (inactive) | 66.4% (inactive) | 52.2% (inactive) | 7.25% (active) | 49.5% (inactive) | 89.1% (inactive) |
| N#Cc1ncc(-c2ccc(C(F)(F)F)cc2)c(NC2CCCCCC2)n1 | 52.6% (inactive) | -5.45% (active) |  | 38.8% (inactive) | 12.6% (inactive) | 73.6% (inactive) | 46.5% (inactive) | 69.8% (inactive) | 7.65% (active) | 49.5% (inactive) | 8.67% (active) | 19.9% (inactive) | 14% (inactive) | 73.2% (inactive) | 22.3% (inactive) | 1.17% (active) | 15.6% (inactive) |  |
| CCC(=O)Nc1cc2c(cc1Cl)-c1ccccc1C2 | 101% (inactive) |  | 98% (inactive) | 85.5% (inactive) | 101% (inactive) | 107% (inactive) | 111% (inactive) | 90.1% (inactive) | 85.2% (inactive) | 86.1% (inactive) | 113% (inactive) | 101% (inactive) | 95.2% (inactive) | 87% (inactive) | 95.2% (inactive) | 106% (inactive) | 99.2% (inactive) | 86.4% (inactive) |
